Screening data (PubChem BioAssay)
C diff HTS – C. difficile growth inhibitors, primary screen, HTS; Clostridium difficile clinical isolate growth, OD600, 24 h; hits give low values; growth activity, negative = inhibition, % at 16 µg/mL (by protocol); 86,000 compounds, 0.25% hits;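 active = mean growth activity at or below -80% and every replicate also at or below -80%; inconclusive = mean at or below -80% but some replicate above -80%; inactive = mean growth activity above -80%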
T cruzi growth-1 – T. cruzi intracellular proliferation inhibitors, primary screen, cell-based, beta-gal Tulahuen parasites, NIH3T3 host, luminescence | T. cruzi beta-gal in NIH3T3, GalScreen luminescence, 90 h | 77,000 compounds, 5.9% hits | inhibition, % at 8.34 µM;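 active = mean inhibition above about 93%, with at least 55% of replicates each passing it, limit read from the data, passing the limit was not always enough; inconclusive = only one of those two conditions holds; inactive = neither condition holds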
T cruzi growth-2 – T. cruzi intracellular proliferation inhibitors, confirmation, cell-based, NIH3T3 host, beta-gal parasite, luminescence, cherry-pick. shares compounds with T cruzi growth-1. T. cruzi beta-gal in NIH3T3, GalScreen luminescence, 90 h. inhibition, % at 8.35 µM. 5,600 compounds, 72% hits. AID 651739, 2012;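 active = mean replicate inhibition above about 95% and at least 55% of replicates individually reaching it, limit read from the data; inconclusive = only one of the two criteria is met; inactive = neither criterion is met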
T cruzi growth-3 – inhibitors of intracellular T. cruzi replication, confirmation, NIH3T3 host cells, beta-gal parasites, cherry-pick, set 2 | shares compounds with T cruzi growth-1 | T. cruzi beta-gal in NIH3T3, GalScreen luminescence, 90 h | inhibition, % at 2.09 µM | 5,600 compounds, 21% hits;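 active = mean inhibition above about 95%, with at least 55% of replicates also reaching it, limit read from the data; inconclusive = meets just one of the two conditions; inactive = meets neither condition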
NIH3T3 tox – cytotoxicity in mouse NIH/3T3 fibroblasts, confirmation, cytotoxicity control for T. cruzi proliferation inhibitor project, cell-based, cherry-pick, single point. cytotoxicity (signal decrease), % at 8.35 µM. 5,600 compounds, 14% hits. NIH/3T3 viability, CellTiter-Glo ATP luminescence, 90 h. shares compounds with T cruzi growth-1;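 active = mean signal decrease across replicates above about 35% based on untreated-well scatter, with enough replicates individually passing, limit read from the data; inconclusive = no rule stated though some were filed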
NIH3T3 tox 2 – NIH/3T3 fibroblast cytotoxicity, confirmation, cytotoxicity control, cell-based, cherry-pick, single point, set 2. shares compounds with T cruzi growth-1. NIH/3T3 viability, CellTiter-Glo ATP luminescence, 90 h. inhibition, % at 24.9 µM. 5,600 compounds, 56% hits;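 active = mean loss of cell viability signal at or above a set limit, and enough replicates individually reaching it; inconclusive = meets only the mean limit or only the replicate share; inactive = meets neither condition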
Of the large screens only hits and unclear results are named; the others gave an inactive call (follow-up assays come after a bar, where shown). The entries come from a sample that favours hits as a whole.

C[C@@H]1CCCCO[C@H](CN(C)CC2CC2)[C@H](C)CN([C@@H](C)CO)C(=O)c2cc(NS(=O)(=O)c3ccccc3)ccc2O1	none
C[C@H]1CN([C@@H](C)CO)C(=O)CCCn2nncc2CO[C@H]1CN(C)S(=O)(=O)c1cccc(F)c1	none
Cc1noc(C)c1NC(=O)N(C)C[C@@H]1Oc2c(NS(C)(=O)=O)cccc2C(=O)N([C@@H](C)CO)C[C@@H]1C	none
CCCNC(=O)N(C)C[C@@H]1Oc2ncc(C#Cc3ccccc3F)cc2C(=O)N([C@H](C)CO)C[C@H]1C	T cruzi growth-1 107 | T cruzi growth-2 97 | T cruzi growth-3 inactive | NIH3T3 tox inactive | NIH3T3 tox 2 43
O=C(C[C@H]1CC[C@@H]2[C@H](COC[C@@H](O)CN2S(=O)(=O)c2ccccc2)O1)Nc1ccc(-c2ccccc2)cc1	none (no result: C diff HTS)
CC(C)C#Cc1ccc2c(c1)O[C@H](CN(C)C(=O)c1cccc(F)c1)[C@H](C)CN([C@@H](C)CO)S2(=O)=O	T cruzi growth-1 118 | T cruzi growth-2 109 | T cruzi growth-3 inactive | NIH3T3 tox inactive | NIH3T3 tox 2 78
N#C[C@@H]1[C@@H](c2ccc(-c3cncnc3)cc2)[C@H](CO)N1C(=O)C1CCOCC1	T cruzi growth-1 100 | T cruzi growth-2 inactive | T cruzi growth-3 inactive | NIH3T3 tox inactive | NIH3T3 tox 2 inactive
COc1cccc(S(=O)(=O)Nc2ccc3c(c2)[C@H]2C[C@H](CC(=O)NCc4cccc(F)c4)O[C@@H](CO)[C@H]2O3)c1	T cruzi growth-1 inconclusive | T cruzi growth-2 inactive | T cruzi growth-3 inactive | NIH3T3 tox inactive | NIH3T3 tox 2 inactive
Cc1noc(C)c1S(=O)(=O)Nc1cccc2c1O[C@@H](CN(C)Cc1ccc(-c3ccccc3)cc1)[C@@H](C)CN([C@@H](C)CO)C2=O	none (no result: C diff HTS)
C[C@@H]1CN([C@@H](C)CO)C(=O)c2cc(C#Cc3ccccn3)cnc2O[C@@H]1CN(C)Cc1cncnc1	T cruzi growth-1 inconclusive | T cruzi growth-2 104 | T cruzi growth-3 inactive | NIH3T3 tox inactive | NIH3T3 tox 2 inactive
C[C@@H]1CN([C@H](C)CO)C(=O)c2cc(NS(=O)(=O)c3ccc(Cl)cc3)ccc2O[C@@H]1CN(C)Cc1ccc(C(=O)Nc2ccccc2N)cc1	T cruzi growth-1 inconclusive | T cruzi growth-2 inactive | T cruzi growth-3 inactive | NIH3T3 tox inactive | NIH3T3 tox 2 46.1
C[C@H](CO)N1C[C@H](C)[C@@H](CN(C)CC2CCCCC2)OCCCC[C@H](C)Oc2ccc(N(C)C)cc2C1=O	T cruzi growth-1 99.0 | T cruzi growth-2 109.8 | T cruzi growth-3 inactive | NIH3T3 tox inactive | NIH3T3 tox 2 inactive
O=C(NC1CCCC1)N1CCCCN2[C@H](C1)[C@H](c1ccc(/C=C/c3ccccc3)cc1)[C@@H]2CO	T cruzi growth-1 104 | T cruzi growth-2 104 | T cruzi growth-3 inactive | NIH3T3 tox inactive | NIH3T3 tox 2 105
C[C@@H]1CCCCO[C@@H](CN(C)C(=O)C2CCCCC2)[C@@H](C)CN([C@H](C)CO)C(=O)c2cc(NC(=O)Nc3cccc4ccccc34)ccc2O1	none
CC(C)C#Cc1ccc2c(c1)O[C@H](CN(C)C(=O)C1CCC1)[C@@H](C)CN([C@@H](C)CO)S2(=O)=O	T cruzi growth-1 103.5 (no result: C diff HTS) | T cruzi growth-2 111.3 | T cruzi growth-3 inactive | NIH3T3 tox inactive | NIH3T3 tox 2 51.3
C[C@H]1CN([C@@H](C)CO)C(=O)c2cc(NS(=O)(=O)c3ccc(Cl)cc3)ccc2O[C@@H]1CN(C)Cc1ccc(C(F)(F)F)cc1	T cruzi growth-1 inconclusive | T cruzi growth-2 111 | T cruzi growth-3 inactive | NIH3T3 tox inactive | NIH3T3 tox 2 103
CC(C)NC(=O)Nc1ccc2c(c1)C(=O)N([C@@H](C)CO)C[C@@H](C)[C@@H](CN(C)CC1CC1)OCCCC[C@@H](C)O2	none
C[C@H](NC(=O)C[C@H]1C=C[C@H](NC(=O)c2cccnc2)[C@H](CO)O1)c1ccccc1	none
COc1ccccc1-c1cnc2c(c1)C(=O)N([C@@H](C)CO)C[C@@H](C)[C@@H](CN(C)Cc1cncnc1)O2	none
O=C(NC1CCC1)[C@@H]1[C@@H](CO)[C@@H]2Cn3c(ccc(-c4ccccc4)c3=O)[C@H]1N2Cc1cocn1	none
C[C@@H]1CN([C@@H](C)CO)C(=O)c2cc(C#Cc3ccccc3F)cnc2O[C@H]1CN(C)S(=O)(=O)c1ccccc1	T cruzi growth-1 121 | T cruzi growth-2 110 | T cruzi growth-3 inactive | NIH3T3 tox inactive | NIH3T3 tox 2 25
CNC(=O)C[C@H]1CC[C@@H]2[C@H](COC[C@H](O)CN2C(=O)Nc2ccc(Cl)c(Cl)c2)O1	none
COc1ccc(S(=O)(=O)N(C)C[C@@H]2OCCCC[C@@H](C)Oc3ccc(NC(=O)Nc4ccc5c(c4)OCO5)cc3C(=O)N([C@@H](C)CO)C[C@H]2C)cc1	T cruzi growth-1 inconclusive | T cruzi growth-2 107.2 | T cruzi growth-3 inactive | NIH3T3 tox inactive | NIH3T3 tox 2 inactive
O=S(=O)(Cc1ccccc1)N1CCCCN2[C@H](CO)[C@H](c3ccc(C#Cc4ccccc4)cc3)[C@H]2C1	none
Cc1noc(C)c1S(=O)(=O)Nc1cccc2c1O[C@H](CN(C)Cc1ccc(-c3ccccc3)cc1)[C@H](C)CN([C@@H](C)CO)C2=O	T cruzi growth-1 100.0 | T cruzi growth-2 inactive | T cruzi growth-3 inactive | NIH3T3 tox inactive | NIH3T3 tox 2 inactive
CO[C@H]1CN(C)C(=O)c2ccc(NC(=O)c3cc(C)on3)cc2OC[C@@H](C)N(C(C)=O)C[C@H]1C	none (no result: C diff HTS)
C[C@H]1CN([C@@H](C)CO)S(=O)(=O)c2ccc(-c3cccnc3)cc2O[C@@H]1CN(C)C(=O)c1cccc(F)c1	none
COc1ccc(NC(=O)N(C)C[C@@H]2Oc3ncc(C4=CCCC4)cc3C(=O)N([C@H](C)CO)C[C@@H]2C)cc1	none
C[C@H]1CCCCO[C@@H](CN(C)C)[C@@H](C)CN([C@@H](C)CO)C(=O)c2cc(NC(=O)Cc3ccccc3)ccc2O1	none
O=C(C[C@H]1C[C@@H]2c3cc(NS(=O)(=O)c4ccc(F)cc4)ccc3O[C@@H]2[C@H](CO)O1)NCc1ccc(Oc2ccccc2)cc1	T cruzi growth-1 118.1 (no result: C diff HTS) | T cruzi growth-2 97.3 | T cruzi growth-3 inactive | NIH3T3 tox inactive | NIH3T3 tox 2 78.6
C[C@@H]1CCCCO[C@@H](CN(C)Cc2ccccc2)[C@@H](C)CN([C@H](C)CO)C(=O)c2cc(N(C)C)ccc2O1	none
CC(C)C#Cc1cnc2c(c1)C(=O)N([C@@H](C)CO)C[C@@H](C)[C@H](CN(C)C(=O)C1CCC1)O2	none
C[C@H]1CN([C@@H](C)CO)S(=O)(=O)c2ccc(C3=CCCC3)cc2O[C@H]1CN(C)C(=O)c1ccncc1	none
CCC(=O)N1[C@@H]2Cn3c(ccc(C4=CCCC4)c3=O)[C@H]1[C@@H](C(=O)NCC1CCCCC1)[C@@H]2CO	none
O=C(C[C@H]1C=C[C@H](NC(=O)c2ccc3c(c2)OCO3)[C@H](CO)O1)NCc1ccc(Cl)cc1	none (no result: T cruzi growth-1)
C[C@@H]1CN([C@@H](C)CO)C(=O)c2cc(NC(=O)C3CCCCC3)ccc2O[C@@H](C)CCCCO[C@H]1CN(C)Cc1ccc(C(=O)O)cc1	none
